Source: PubChem BioAssay AID2284171 (EPA ToxCast)
Inconclusive results are not listed. Calls of active or inactive are those of the source. Rule for the calls: active = hit-call score of the fitted dose curve at least 0.9, where 1 is the maximum; inconclusive = response in the unintended direction; inactive = score below 0.9.

Assay: ERF_FR_GPCR_rPY2: Eurofins (ERF) G Protein-Coupled Receptor (GPCR) Radioligand Binding LeadHunter Assay for rat P2Y Receptor (Non-Selective) Agonism
Protocol: ERF_FR_GPCR_rPY2 is a biochemical, single-readout assay that uses extracted gene-proteins in a cell-free assay. Measurements were taken 1 hour after chemical dosing in a 96-well plate. See Non-Selective Rat P2Y GPCR Binding (Agonist Radioligand) Assay, Cerep.ERF_FR_GPCR_rPY2 is an assay component calculated from the ERF_FR_GPCR_rPY2 assay. It is designed to measure radioligand binding using a type of binding reporter as detected by scintillation counting with radiometry technology.Data from the assay component ERF_FR_GPCR_rPY2 was analyzed at the assay endpoint, ERF_FR_GPCR_rPY2, in the positive analysis fitting direction relative to DMSO as the negative control and baseline of activity. Using a type of binding reporter, gain-of-signal activity can be used to understand changes in binding as they relate to gene P2RY1. To generalize the intended target to other relatable targets, this assay endpoint is annotated to the gpcr intended target family, where the subfamily is P2Y.
Rat cells are incubated for 60 minutes at room temprature with [35S]dATPalpha S (10 nM) ligand and Datpalphas as control inhibitor. Test Sample Requirements: Minimum for 1) Screen: 60 ul of 10 mM stock -OR- 1 mg (pre-weighed) for 10 uM final testing. 2) Dose Response: 90 ul of 10 mM stock -OR- 1 mg (pre-weighed) for a top concentration at 10 uM.

| SMILES | AC50 |
| --- | --- |
| O=C(/C=C/c1ccc(O)cc1)CC(=O)/C=C/c1ccc(O)cc1 | 0.937 µM (active) |
